Source: PubChem (Broad Institute)
CD40 NFkB inh – CD40 pathway inhibition in BL2 cells; BL2 NF-kB luciferase reporter, CD40L-induced, 4 h; inhibition, % at 10 µM; 83,000 tested, 0.94% active;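 active means mean inhibition of at least 50% with a set share of replicates also reaching that level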
A number is an active result; . = inactive; [ ] = dose if it differs, or a comment. This is one part of a sample in which hits are shown more often than they occur.

SMILES | CD40 NFkB inh
CN(C)C(=O)c1ccc(-c2ccc(C3[C@@H]4CN(C(=O)Cc5ccccc5)C[C@H]3N4)cc2)cc1 (stereo not given in full) | .
CCOC(=O)c1c(-c2ccc(C)o2)csc1NC(=O)CN1CCC(C(N)=O)CC1 | .
O=C(c1ccccc1F)N1CC[C@@H]2[C@@H](CO)Nc3ccc(C#Cc4ccccc4)cc3[C@@H]21 | .
COc1ccc2c3c([nH]c2c1)[C@H](CO)N(Cc1ccc(F)cc1)CC31CN(Cc2ccccn2)C1 | .
O=C(N[C@@H]1CC[C@H](CC(=O)N2CCOCC2)O[C@H]1CO)c1cccc(F)c1 | .
C[C@H](CO)N1C[C@H](C)[C@@H](CN(C)C(=O)Nc2ccccc2C(F)(F)F)OCc2ccccc2-c2ccccc2C1=O | .
O=C(Nc1ccc(C(F)(F)F)cc1)N1[C@@H]2CNC[C@H]1C2c1ccc(-c2ccc(F)cc2)cc1 (stereo not given in full) | .
COc1cccc(-c2ccc(C3[C@@H]4CN(C(=O)C5CCC5)C[C@H]3N4)cc2)c1 (stereo not given in full) | .
C[C@@H]1CN([C@H](C)CO)C(=O)c2c(c3ccccc3n2C)-c2ccccc2CO[C@H]1CN(C)Cc1cccc(C(F)(F)F)c1 | 76[25 µM]
CN1c2ccc(C3=CCCCC3)cc2[C@H]2[C@H](CCN2C(=O)Cc2ccccn2)[C@@H]1CO | .
CC(=O)N(C)C[C@H]1Oc2ccc(N(C)C)cc2C(=O)N(C)C[C@@H]1C | .
O=C1c2ccccc2-c2c1cccc2C(=O)N1CCOCC1 | .
C[C@H](CO)N1C[C@H](C)[C@@H](CN(C)Cc2ccccc2)OCc2ccccc2-c2c(n(C)c3ccccc23)C1=O | .
COc1cccc(-c2cn(CC[C@@H]3CC[C@H](NC(=O)CC4CC4)[C@@H](CO)O3)nn2)c1 | .
COc1ccc(NC(=O)Nc2ccc3c(c2)C(=O)N([C@H](C)CO)C[C@@H](C)[C@@H](CN(C)Cc2ccc(C(F)(F)F)cc2)OCCCC[C@@H](C)O3)cc1 | .
Nc1c(S(=O)(=O)c2ccccc2)c2nc3ccccc3nc2n1CCN1CCOCC1 | .
O=C(C1CC1)N1CC[C@H]2[C@H](CO)Nc3ccc(-c4cccc(F)c4)cc3[C@H]21 | .
COCCCNc1ccn2nc(-c3ccccc3)cc2n1 | 60
CO[C@@H](CN(C)S(=O)(=O)c1ccc(Cl)cc1)[C@@H](C)CN([C@H](C)CO)S(=O)(=O)c1cccc(Cl)c1 | .
OC(CN1CCCCC1)c1ccc(Br)cc1 (stereo not given) | .
CC(C)NC(=O)N1Cc2cc(C(=O)NC3CCC3)nc(-c3cccc(-c4cncnc4)c3)c2[C@@H]1CCO | .
O=C(COC(=O)CCN1C(=O)c2cccc([N+](=O)[O-])c2C1=O)NCc1ccccc1 | .
Cn1c(SSc2ccc(-c3cccnc3)n2C)ccc1-c1cccnc1 | 48
CC(=O)N1CC[C@@H]2[C@H](CO)Nc3ccc(-c4ccccc4)cc3[C@@H]21 | .
Cn1c(SCc2nc3ccccc3n2CCO)nc2ccccc21 | .
SMILES | CD40 NFkB inh
Cc1cc(C)c2nc(C(F)(F)F)c(C#N)c(N)c2c1 | .
COc1ccccc1N1CCN(c2ccc(-c3ccccc3)nn2)CC1 | 53
O=C(CCS(=O)(=O)c1ccccc1)N(CCCN1CCOCC1)c1nc2ccc(F)cc2s1 | 72
CN(C[C@@H]1N[C@H](CO)[C@@H]1c1ccc(C#CCC2CCCC2)cc1)S(C)(=O)=O | .
c1cncc(-c2nc(-c3ccc4c(c3)OCCO4)cs2)c1 | .
CN(CC(=O)N1CCCCC1)S(=O)(=O)c1ccc(Cl)cc1 | .
O=[N+]([O-])c1ccc(O)c(Nc2ncnc3ccccc23)c1 | .
COCCCNc1ccn2nc(-c3cc(OC)c(OC)c(OC)c3)cc2n1 | .
C[C@H](CO)N1C[C@H](C)[C@H](CN(C)C(=O)Nc2cccc(Cl)c2Cl)OCc2ccccc2-c2c(n(C)c3ccccc23)C1=O | 65[25 µM]
OC(COCCC12CC3CC(CC(C3)C1)C2)CN1CCCC1 (stereo not given) | .
COc1ccccc1-c1ccc(C2[C@@H]3CN(S(=O)(=O)c4ccccc4)C[C@H]2N3)cc1 (stereo not given in full) | .
C/C=C/c1ccccc1[C@@H]1[C@@H](CO)N(C(=O)c2cccnc2)[C@H]1C#N | .
COc1ccc2c3c(n(C)c2c1)[C@H](CO)N(C(C)=O)CC31CCN(C(=O)Nc2ccccc2F)CC1 | .
O=C(c1ccccc1)N1CCN(C(=O)N2CCOCC2)CC1 | .
O=C(CCCN1C(=O)c2cccc3cccc(c23)C1=O)OCC(=O)N1CCCCC1 | .
O=C(c1ccc([N+](=O)[O-])o1)N1CCN(c2nc3ccc(F)cc3s2)CC1 | 32
Cc1cc(C(=O)N2CCN(c3ccccc3Cl)CC2)c(C)o1 | 78
CNc1cc2ncnc(Nc3cccc(Br)c3)c2cc1N | .
C[C@H]1CCCCO[C@H](CN(C)C(=O)C2CCCCC2)[C@@H](C)CN([C@@H](C)CO)C(=O)c2cc(NS(=O)(=O)c3ccccc3)ccc2O1 | .
COc1ccc2c3c(n(C)c2c1)[C@H](CO)N(C(=O)Nc1ccc(F)cc1)CC31CCN(C(=O)Nc2ccc(F)cc2F)CC1 | 68[25 µM]
CO[C@@H]1CN(C)C(=O)c2ccc(NC(=O)C3CCC3)cc2OC[C@@H](C)N(Cc2nccs2)C[C@H]1C | .
C[C@H]1CN([C@@H](C)CO)C(=O)c2ccccc2-c2ccccc2CO[C@H]1CN(C)Cc1ccc(O)cc1 | .
COc1cccc(/C=N/NC(=O)CCn2nnc3ccccc32)c1 | .
CC(=O)Nc1ccc2c(c1)C(=O)N(C)C[C@@H](C)[C@@H](CN(C)C(C)=O)O2 | .
COC(=O)[C@@H]1[C@@H](CO)[C@@H]2Cn3c(ccc(-c4ccccc4OC)c3=O)[C@@H]2N1CC1CCCC1 | .
SMILES | CD40 NFkB inh
COc1cccc(NC(=O)C[C@H]2CC[C@@H]3[C@H](COc4ccc(NC(=O)C5CCCC5)cc4C(=O)N3C)O2)c1 | .
COc1ccc(NC(=O)N2C[C@@H]3N[C@H](C2)C3c2ccc(-c3cccc(OC)c3)cc2)cc1 (stereo not given in full) | .
Cc1ccc(S(=O)(=O)N(C)C[C@H]2OCCCC[C@H](C)Oc3ccc(NS(=O)(=O)c4ccc(F)cc4)cc3C(=O)N([C@H](C)CO)C[C@H]2C)cc1 | .
Cc1nc2nc(C)n(CCN3CCOCC3)c(=O)c2c(-c2cccc([N+](=O)[O-])c2)c1C(=O)CCCCCCCCCCN1CCC(c2ccccc2)(c2ccccc2)CC1 | 115
CC(C)Cc1nnc(NC(=O)c2cc3c(s2)CCC3)s1 | .
CC(C)NC(=O)Nc1cccc2c1O[C@@H](CN(C)S(C)(=O)=O)[C@H](C)CN(C)C2=O | .
COc1ccccc1-c1ccccc1[C@@H]1[C@@H](C#N)N(C(=O)C2CC2)[C@H]1CO | .
CC(C)NC(=O)N(C)C[C@@H]1Oc2ccc(NS(C)(=O)=O)cc2CC(=O)N(C)C[C@H]1C | .
OCC[n+]1ccc(/C=C/c2c[nH]c3ccccc23)cc1 | .
COc1ccc(NC(=O)N(C)C[C@@H]2OCCCC[C@@H](C)Oc3ccc(NC(=O)Nc4ccccc4)cc3C(=O)N([C@H](C)CO)C[C@@H]2C)cc1 | .
C[C@H](NC(=O)[C@@H]1[C@@H](CO)[C@@H]2Cn3c(cccc3=O)[C@H]1N2C(=O)C1CCCC1)c1ccccc1 | .
COc1ccc(-c2ccc(C3[C@H]4CNC[C@@H]3N4S(=O)(=O)c3ccc(OC)cc3)cc2)cc1 (stereo not given in full) | .
CC=Cc1ccc2n(c1=O)C[C@@H]1[C@@H](CO)[C@H](C(=O)NC3CCC3)[C@H]2N1C(=O)c1ccccn1 (mixture of isomers) | .
O=C(c1ccc(Cl)c(Cl)c1)N1CCC(O)(CN2CCOCC2)CC1 | .
Cc1ccc(S(=O)(=O)N[C@@H](Cc2ccccc2)C(=O)CCl)cc1 | 39
Cn1ncc2c(N3CCOCC3)ncnc21 | .
COc1cccc(NC(=O)N2CC(=O)N3[C@H](CO)[C@@H](c4ccc(C#CCC5CCCC5)cc4)[C@H]3C2)c1 | 64[25 µM]
CC(=O)N1CCC(N(CCN2CCOCC2)C(=O)Nc2ccc(Cl)c(Cl)c2)CC1 | .
CCOC(=O)c1sc2ccccc2c1OC(=O)c1ccccc1OC | 64.2
